Assay [1] can be described thus: qHTS assay to identify small molecule antagonists of the estrogen related receptor (ERR) signaling pathway from Tox21 library - cell viability counter screen (AID 1224834). Note: nearly all actives have a fitted effect of over 30% in size. Note: potency is the fitted concentration of half-maximal effect. Summed up:
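Cytotoxicity of test substances is gauged in the same ERR cells used for the antagonist screen, after 17.5 h of compound treatment at 37 C, by CellTiter-Fluor fluorescence measured after 30 min.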

For assay [2], the target named is Luciferin 4-monooxygenase (Photinus pyralis) (UniProt P08659). The assay is described as follows: qHTS assay to identify small molecule inhibitors of firefly luciferase (AID 1224835). For activity change, negative = inhibition: series mostly up to about 120 µM. Note: nearly all actives have a fitted effect of over 25% in size. Note: potency is the fitted concentration of half-maximal effect. Summed up: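 Quantitative HTS format; KM concentrations of both substrates. Purified P. pyralis FLuc activity quantified from luminescence images.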
Chain of Luciferin 4-monooxygenase (Photinus pyralis) (P08659 whole entry, looked up): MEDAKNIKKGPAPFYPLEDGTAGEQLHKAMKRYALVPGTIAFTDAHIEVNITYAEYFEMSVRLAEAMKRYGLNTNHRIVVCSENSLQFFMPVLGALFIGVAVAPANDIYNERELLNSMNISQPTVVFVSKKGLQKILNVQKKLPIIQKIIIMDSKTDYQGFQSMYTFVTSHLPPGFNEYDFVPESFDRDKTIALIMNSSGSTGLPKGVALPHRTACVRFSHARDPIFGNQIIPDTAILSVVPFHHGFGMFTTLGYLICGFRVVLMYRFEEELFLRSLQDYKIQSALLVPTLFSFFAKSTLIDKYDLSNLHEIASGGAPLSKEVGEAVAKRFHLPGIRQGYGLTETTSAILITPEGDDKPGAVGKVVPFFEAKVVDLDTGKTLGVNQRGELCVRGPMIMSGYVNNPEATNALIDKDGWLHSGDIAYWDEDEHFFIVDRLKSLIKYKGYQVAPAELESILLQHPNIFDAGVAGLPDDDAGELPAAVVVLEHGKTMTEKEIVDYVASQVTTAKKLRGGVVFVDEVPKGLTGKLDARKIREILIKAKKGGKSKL
The nature of assay [3]: qHTS assay to identify small molecule agonists of the constitutive androstane receptor (CAR) signaling pathway - cell viability counter screen (AID 1224836). For viability change, negative = cytotoxic: series mostly up to about 92 µM. Note: nearly all actives have a fitted effect of over 45% in size. Note: potency is the fitted concentration of half-maximal effect. The procedure, abridged:
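HepG2-CYP2B6-hCAR, 2500 cells/well, 4 h pre-incubation; cpd 15 conc + PK11195 0.75 uM final; 23 h, 37 C/5% CO2; CellTiter-Fluor, fluorescence.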
In general terms: Quantitative high-throughput screening tests each substance at several concentrations.

A short description of assay [4]: qHTS assay to identify small molecule antagonists of the constitutive androstane receptor (CAR) signaling pathway - cell viability counter screen (AID 1224837). For activity change, negative = cytotoxicity: series mostly up to about 92 µM. Note: nearly all actives have a fitted effect of over 45% in size. Note: potency is the fitted concentration of half-maximal effect. The procedure, abridged: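 Multiplexed cytotoxicity read-out for the CAR antagonist screen: double-stable HepG2-CYP2B6-hCAR cells co-treated with 50 nM CITCO (final) and compound over 15 concentrations, incubated 23 hr, then assessed by CellTiter-Fluor fluorescence.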

Assay [5] deals with Nuclear receptor subfamily 1 group I member 3 (Homo sapiens) (UniProt Q14994). The assay is described as follows: qHTS assay to identify small molecule antagonists of the constitutive androstane receptor (CAR) signaling pathway (AID 1224838). Note: nearly all actives have a fitted effect of over 40% in size. Note: potency is the fitted concentration of half-maximal effect. Summed up: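 Compounds were titrated across 15 concentrations onto HepG2 cells double-stably expressing hCAR and a CYP2B6-2.2kb reporter, together with 50 nM CITCO (final). After 24 h at 37 C, luciferase activity was measured by luminescence.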
Chain of Nuclear receptor subfamily 1 group I member 3 (Homo sapiens) (Q14994 whole entry, looked up): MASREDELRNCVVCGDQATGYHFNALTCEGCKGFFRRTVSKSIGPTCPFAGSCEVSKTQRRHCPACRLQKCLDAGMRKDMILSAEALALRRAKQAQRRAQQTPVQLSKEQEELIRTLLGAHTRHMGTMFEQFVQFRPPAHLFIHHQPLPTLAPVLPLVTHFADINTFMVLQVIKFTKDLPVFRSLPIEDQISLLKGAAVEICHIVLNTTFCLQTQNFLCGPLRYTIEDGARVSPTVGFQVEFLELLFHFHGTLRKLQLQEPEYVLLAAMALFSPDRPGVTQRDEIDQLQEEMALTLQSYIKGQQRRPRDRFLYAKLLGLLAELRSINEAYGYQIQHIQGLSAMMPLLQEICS

The target is the same in assay [6]. The assay is described as follows: qHTS assay to identify small molecule agonists of the constitutive androstane receptor (CAR) signaling pathway (AID 1224839). Note: series mostly up to about 92 µM; nearly all actives have a fitted effect of over 15% in size. The procedure, abridged: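 HepG2-CYP2B6-hCAR cells, 2500/well, 4 h pre-incubation; compounds 15 conc.; PK11195 0.75 uM final; 24 h, 37 C/5% CO2; ONE-Glo luciferase read.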
The nature of assay [7]: qHTS assay to identify small molecule antagonists of the estrogen related receptor signaling pathway with the pleiotropic PPARgamma coactivator (PGC) from Tox21 10K library - cell viability counter screen (AID 1224840; active = well fitted cell-killing curve with a large enough effect in the repeat runs, not every such curve was filed as active; note: nearly all actives have a fitted effect of over 40% in size). Summed up: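 Step one, plate 2,000 PGC/ERR cells per well; step two, incubate 6 h at 37 C/5% CO2; step three, pin-transfer compounds; step four, incubate 17.5 h; step five, add CellTiter-Fluor and read fluorescence after 30 min.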

The target of assay [8] is Thyrotropin receptor (Homo sapiens) (UniProt P16473). The assay is described as follows: qHTS assay to identify small molecule agonists of the thyroid stimulating hormone receptor (TSHR) signaling pathway (AID 1224843; calls by dose curve; note: nearly all actives have a fitted effect of over 45% in size). Summed up: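 Cell line HEK293 with TSHR; density 800/well. Exposure 30 min RT. Readout HTRF cAMP (cAMP-d2/anti-cAMP-cryptate), 1 h RT before reading.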
Chain of Thyrotropin receptor (Homo sapiens) (P16473 whole entry, looked up): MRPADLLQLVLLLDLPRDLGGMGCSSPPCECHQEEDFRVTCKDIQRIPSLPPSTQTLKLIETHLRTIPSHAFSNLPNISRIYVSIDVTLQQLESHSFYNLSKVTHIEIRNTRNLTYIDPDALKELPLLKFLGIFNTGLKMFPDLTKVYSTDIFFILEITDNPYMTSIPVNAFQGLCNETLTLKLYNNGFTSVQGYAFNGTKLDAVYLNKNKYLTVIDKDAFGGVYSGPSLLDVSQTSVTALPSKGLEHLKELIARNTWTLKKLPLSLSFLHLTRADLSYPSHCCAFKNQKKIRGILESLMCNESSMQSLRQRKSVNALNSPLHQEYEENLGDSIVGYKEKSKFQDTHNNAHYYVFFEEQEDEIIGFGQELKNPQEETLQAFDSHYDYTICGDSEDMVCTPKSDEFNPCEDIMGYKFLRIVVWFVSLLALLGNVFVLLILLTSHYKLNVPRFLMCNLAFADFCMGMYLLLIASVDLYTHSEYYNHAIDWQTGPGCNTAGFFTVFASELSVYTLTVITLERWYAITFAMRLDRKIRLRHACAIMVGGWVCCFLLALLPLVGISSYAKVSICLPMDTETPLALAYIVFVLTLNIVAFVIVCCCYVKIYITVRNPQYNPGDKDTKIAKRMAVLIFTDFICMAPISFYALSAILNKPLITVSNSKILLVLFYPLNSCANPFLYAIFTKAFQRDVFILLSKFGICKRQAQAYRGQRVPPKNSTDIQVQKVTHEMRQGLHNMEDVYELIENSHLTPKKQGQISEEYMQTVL

A short description of assay [9]: qHTS assay to identify small molecule agonists of the hypoxia (HIF-1) signaling pathway - cell viability counter screen (AID 1224844; calls by dose curve; note: nearly all actives have a fitted effect of over 50% in size). The procedure, abridged:
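Tox21 10K compounds were added to HRE-bla ME-180 cells (0.5% dialyzed FBS) and incubated 17 hrs at 37C; ATP-based CellTiter-Glo luminescence then reported cell viability in the same wells.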

A short description of assay [10]: qHTS assay to identify small molecule agonists of H2AX (AID 1224845; active = well fitted activation curve with a large enough effect in the signal ratio in the repeat runs, not every such curve was filed as active; the % refers to the signal ratio; note: potency is the fitted concentration of half-maximal effect). The procedure, abridged:
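Wild-type CHO-K1 cells plated overnight, then exposed 3 hr at 37C to compounds at 15 concentrations (0.76% DMSO). Lysed, then HTRF anti-pH2AX(S139)-cryptate/anti-H2AX-d2 detection after 24 hr at room temperature; emissions 665 and 620 nm.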

Assay [11] can be described thus: qHTS assay to identify small molecule agonists of the hypoxia (HIF-1) signaling pathway (AID 1224846; active = well fitted activation curve with a large enough effect in the signal ratio in the repeat runs, not every such curve was filed as active; the % refers to the signal ratio). Summed up:
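Steps: seed ME-180 HRE-bla cells (2,000/well, 0.5% dialyzed FBS); incubate 5 hrs at 37C; pin-transfer compounds or DMSO; incubate 17 hrs; add LiveBLAzer B/G substrate CCF4-AM; measure reporter activation by FRET.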

Assay [12] in a line: qHTS assay to identify small molecule agonists of H2AX - cell viability counter screen (AID 1224847; calls by dose curve; note: top concentration of the series differs between compounds; nearly all actives have a fitted effect of over 30% in size). The procedure, abridged: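 Cells plated first: CHO-K1, 1000 per well in 10% FBS medium, incubated overnight at 37C. Then 15-point compound titration added (final DMSO 0.76%) for 3 hr. Finally CellTiter-Glo added and luminescence read.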
The nature of assay [13]: qHTS RealTime-Glo MT Cell Viability Assay in HepG2 cells - 24 hour (AID 1224867). Note: nearly all actives have a fitted effect of over 50% in size. The procedure, abridged: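 HepG2 cells (600/well) were dispensed with RealTime-Glo reagents, incubated 5 h at 37 °C, then treated with compounds in DMSO for up to 40 h. Nonlytic NanoLuc luminescence reflecting viable cells was read at each stated time point.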
The nature of assay [14]: qHTS RealTime-Glo MT Cell Viability Assay in HEK293 cells - 32 hour (AID 1224868). Note: top concentration of the series differs between compounds; nearly all actives have a fitted effect of over 50% in size. The procedure, abridged: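 HEK293 cells seeded with NanoLuc/prosubstrate reagent, rested 5 h at 37 C, then dosed and kept at 37 C up to 40 h. Nonlytic real-time luminescence from viable cells read at 0, 8, 16, 24, 32 and 40 h.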
Assay [15] can be described thus: A CellTox Green Cytotoxicity Assay to monitor cytotoxicity in HEK293 cells - 0 hour (AID 1224869). Note: nearly all actives have a fitted effect of over 50% in size. The procedure, abridged:
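Cytotoxicity was tracked continuously in HEK293 cells by a DNA-binding dye excluded from viable cells. Compounds were transferred in DMSO 5 h after seeding; fluorescence was recorded at intervals up to 40 h.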

A short description of assay [16]: qHTS RealTime-Glo MT Cell Viability Assay in HepG2 cells - 40 hour (AID 1224870). Note: nearly all actives have a fitted effect of over 50% in size. The procedure, abridged: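 HepG2 cells mixed with RealTime-Glo MT reagents (NanoLuc plus cell-permeant prosubstrate) were seeded at 600 cells/well, incubated 5 h at 37 C/5% CO2, then pinned with compounds in DMSO; nonlytic luminescence tracked viability during 40 h treatment.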

Values without a mark were called inactive. Records with an inconclusive call do not appear. Calls of active or inactive are those of the source. Unless noted, calls come from the whole dose curve; as a rule, active = well fitted curve in the direction sought with a large enough effect in the repeat runs; inconclusive = weak or mixed curves; inactive = no such curve, though single readings can be large; an effect the other way counts as inactive or inconclusive.
% is set by controls: 0 for no effect and ±100 for the full control effect.

In the case of `CCCOC(=O)c1ccc(C(=O)OCCC)nc1`, the Potency entry in assay [1], in [3], in [4], in assay [5], in assay [6] and in [7] was “inactive” in each case. For the same molecule, the Potency result in assay [8], in assay [9], in [10], in assay [12], in assay [13] and in assay [14] was “inactive” in each case. Moreover, the Potency entry in [15] and in [16] was “inactive” in each case. Also, the Potency in [2] was 35.6 µM (active). The result in assay [11] was inactive.
Take `O=C(N/N=C/c1ccc([N+](=O)[O-])o1)c1ccc(O)cc1`: the Potency was 13.3 µM (active) in [1], 9.44 µM (active) in [3], 8.41 µM (active) in assay [4] and 8.41 µM (active) in [5]. Also, the Potency entry in [2], in assay [6], in assay [7], in assay [9], in assay [12] and in [15] was “inactive” throughout.
Turning to `CC1=C(C=O)C(C)(C)CCC1`, the Potency entry in [1], in [2], in assay [3], in assay [4], in [5] and in assay [6] was “inactive” each time. Moreover, the Potency entry in assay [7], in assay [8], in assay [9], in [10], in assay [12] and in assay [13] was “inactive” throughout. The Potency result in assay [15] and in [16] was “inactive” each time. Moreover, in [11], the molecule was classed as inactive.
As to `CCCC(=O)O[C@]1(C(=O)COC(=O)CC)CC[C@H]2[C@@H]3CCC4=CC(=O)CC[C@]4(C)[C@H]3[C@@H](O)C[C@@]21C`, the viability change, negative = cytotoxic is 2.61% [at 19 µM] in assay [1], 10.6% [at 19 µM] in assay [3] and -4.48% [at 19 µM] in assay [7]. Further, in [2], the activity change, negative = inhibition was 4.64% [at 23.6 µM]. Also, the activity change, negative = cytotoxicity in [4] was 6.46% [at 19 µM]; in [9] it was -1.64% [at 15.8 µM]; in assay [12] it was 1.02% [at 31.6 µM]; in [13] it was 1.66% [at 15.8 µM]. The activity, negative = inhibition in assay [5] was 2.05% [at 19 µM]. Further, the activation in assay [6] was -0.514% [at 19 µM]; in assay [8], -3.04% [at 19 µM]; in assay [11] it was -2.77% [at 15.8 µM]. Moreover, in [10], the activation (H2AX phosphorylation) was -1.56% [at 31.6 µM]. Also, the activity change, negative = cytotoxic was -2.43% [at 15.8 µM] in assay [14] and -0.605% [at 15.8 µM] in assay [16]. Further, the cytotoxicity in assay [15] is -7.53% [at 15.8 µM].
As for `Cc1cnc(C)c(C)n1`, the Potency entry in assay [1], in [2], in assay [3], in assay [4], in assay [5] and in [6] was “inactive” throughout. The Potency entry in [7], in [8], in [9], in assay [10], in [12] and in assay [13] was “inactive” in each case. Moreover, the Potency entry in assay [14] and in assay [16] was “inactive” in each case. For the same molecule, in assay [11], the result was inactive.
Turning to `CCCCCC=CCC=CCCCCCCCC(=O)OCC`, the Potency result in assay [1], in [2], in [3], in assay [4], in [5] and in assay [6] was “inactive” in each case. In addition, the Potency entry in [7], in [8], in assay [9], in assay [12], in [13] and in assay [14] was “inactive” in each case. The Potency result in assay [15] and in assay [16] was “inactive” each time. Also, in assay [10], the Potency is 55.2 µM (active). Further, the call in [11] was inactive.
Take `CC(C)C(=O)O`: the Potency entry in assay [1], in assay [2], in assay [3], in [4], in assay [5] and in [6] was “inactive” throughout. Moreover, the Potency entry in [7], in [9], in [10], in assay [12], in [13] and in [14] was “inactive” in each case. Besides, the Potency entry in [16] was “inactive”. In assay [11], the molecule was called inactive.
On to `CCn1nc(C)c2c1C(=O)NCC(c1ccc(O)cc1)=N2`, for which the Potency result in assay [1], in assay [2], in assay [3], in [4], in assay [5] and in assay [6] was “inactive” throughout. Besides, the Potency entry in assay [7], in [8], in [9], in assay [10], in [13] and in assay [14] was “inactive” each time. Besides, the Potency result in assay [15] and in assay [16] was “inactive” each time. For the same molecule, the result in assay [11] was inactive.
